# Screening results (PubChem)
# Hits are enriched below; roughly 3.2% of the tested compounds scored in any of these assays.
# mTORC1 inh = mTORC1 pathway inhibition measured by phospho-rpS6; Tsc2-/- p53-/- MEF, phospho-rpS6 immunofluorescence/PI, 24 h; Potency, µM (highest dose often 38.3 µM), for the others: at the highest dose activity change, negative = inhibition, usual class: inhibitors; actives 0.78% (n = 44,000);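 further: potency means the concentration at half of the fitted maximal effect; plate controls were DMSO for no effect and rapamycin for full effect; nearly all actives have a fitted effect of over 50% in size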
#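 Tsc2-/-, p53-/- mouse embryonic fibroblasts (empty-vector line) exposed to compound 24 hrs at 37 C, fixed, immunostained for phospho-rpS6 and counterstained with propidium iodide. Acumen laser scanning gives % positive cells from Alexa 488/PI ratio, thresholded using 7.5 nM rapamycin; PI count gives viability.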
# S16 F2sN tox = toxic to S16 Pmp22-F2sN Schwann cells; S16 Pmp22-F2sN Schwann cells viability, CellTiter-Glo, 24 h; Potency, µM (titrated, usually from 57.5 µM), inactives show at the highest dose activity change, negative = cytotoxicity, actives largely listed as cytotoxic; actives 0.48% (n = 43,000); AID 1508642; further: potency means the concentration at half of the fitted maximal effect; on the % scale 0 is the no-effect control and ±100 the full control effect; nearly all actives have a fitted effect of over 65% in size
#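 Rat S16 Schwann reporter line, 24 h treatment with library compounds delivered at 23 nL per well. Cell viability by CellTiter-Glo luminescence.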
# p53null 32C kill = kills p53 null cells at the permissive temperature; H1299-neo p53 null cells, ATP luminescence, 24 h, 32C; actives 0.62% (n = 55,000); Potency, µM (titrated, usually from 46.1 µM), for inactives: at the highest dose activity change, negative = cytotoxicity, actives largely listed as cytotoxic;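 further: potency means the concentration at half of the fitted maximal effect; 0% = DMSO only and -100% = full killing by 100 µM tamoxifen; nearly all actives have a fitted effect of over 55% in size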
#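 We seeded p53-null H1299-neo cells, incubated them overnight at 37C, and added compounds across a range up to 46 uM. After 24 hours at 32C, ATP reagent was applied for 20 min at room temperature and luminescence recorded.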
# p53null 39C tox = kills p53 null cells at the nonpermissive temperature; actives 0.97% (n = 55,000); H1299 p53-null (neo) cells, 39C, ATPlite viability, 24 h; Potency, µM (doses to about 46.1 µM), for inactives: at the top dose activity, negative = cell killing, actives largely listed as cytotoxic;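 further: potency means the concentration at half of the fitted maximal effect; 0% = DMSO only and -100% = full killing by 100 µM tamoxifen; nearly all actives have a fitted effect of over 50% in size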
#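 Cells seeded at 600/well, 37C overnight. Compound added (up to 46 uM), plates shifted to 39C for 24 hr. ATPlite added, luminescence read after 20 min at room temperature.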
# PMP22 txn = modulators of PMP22 gene transcription in S16 Schwann cells | S16 Pmp22-F2sN Schwann cells, FLuc/NLuc coincidence luminescence, 24 h | Potency, µM (top dose mostly 57.5 µM), without a hit: at the top dose activity change, negative = inhibition, usual class: inhibitors | actives 2% (n = 43,000) | AID 1508649; active means clear falling dose curves in both reporters; inconclusive means both reporters move, but less clearly or upward; inactive means either reporter flat; the % is the NLuc reporter signal; further: potency means the concentration at half of the fitted maximal effect; on the % scale 0 is the no-effect control and ±100 the full control effect
#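 Reporter cells (S16 Pmp22-F2sN, 500–1,000 per well) exposed to compounds for 24 h, 37C, 5% CO2; lysis with FLuc read after 10 min, then Stop&Glo and NLuc read after 10 min.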
# NLuc sat counter = NanoLuc enzyme inhibition artifact for PMP22 screen | shares compounds with PMP22 txn | Secreted NLuc enzyme (filtered S16 cell medium), Nano-Glo luminescence | Potency, µM (series often up to 57.5 µM), for the others: top-dose activity change, negative = inhibition, usual class: inhibitors | actives 4% (n = 690) | AID 1508638; further: potency means the concentration at half of the fitted maximal effect; on the % scale 0 is the no-effect control and ±100 the full control effect
# NLuc Km ctr = inhibits NanoLuc under Km conditions, PMP22 counter-screen. shares compounds with PMP22 txn. secreted NLuc enzyme, coelenterazine luminescence, Km conditions. Potency, µM (series often up to 57.5 µM), inactives show at the top dose activity change, negative = inhibition, most hits filed as inhibitors. actives 5% (n = 690). AID 1508639; further: potency means the concentration at half of the fitted maximal effect; on the % scale 0 is the no-effect control and ±100 the full control effect
# FLuc ctr PMP22 = firefly luciferase enzyme inhibition artifact for PMP22 screen | shares compounds with PMP22 txn | purified P. pyralis FLuc, luminescence, 10 min | Potency, µM (top dose mostly 57.5 µM), inactives show at the top dose activity, negative = inhibition, hits mostly inhibitors | 690 tested, under 10 active | AID 1508640; further: % of control where 0% means no effect
# Target sequence (P08659 whole entry, looked up): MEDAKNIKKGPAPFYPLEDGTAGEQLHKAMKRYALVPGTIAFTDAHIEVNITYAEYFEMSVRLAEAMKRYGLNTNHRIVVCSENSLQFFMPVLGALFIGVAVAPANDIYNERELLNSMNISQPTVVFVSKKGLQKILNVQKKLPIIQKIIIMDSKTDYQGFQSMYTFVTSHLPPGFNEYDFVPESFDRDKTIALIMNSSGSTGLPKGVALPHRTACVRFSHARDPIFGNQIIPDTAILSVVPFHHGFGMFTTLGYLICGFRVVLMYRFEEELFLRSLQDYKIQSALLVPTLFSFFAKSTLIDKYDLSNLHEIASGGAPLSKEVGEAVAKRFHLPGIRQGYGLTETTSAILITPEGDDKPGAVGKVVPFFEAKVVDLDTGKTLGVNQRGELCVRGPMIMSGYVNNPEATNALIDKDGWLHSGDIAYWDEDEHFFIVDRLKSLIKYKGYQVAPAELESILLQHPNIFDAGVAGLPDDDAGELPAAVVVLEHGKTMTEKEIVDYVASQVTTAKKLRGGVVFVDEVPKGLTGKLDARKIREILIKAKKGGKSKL
# S16 viab conf = confirmation of cytotoxicity in S16 Pmp22-F2sN Schwann cells (luciferase reporters placed in the Pmp22 gene); S16 Schwann cells viability, CellTiter-Glo ATP luminescence, 24 h; AID 1508641; actives 7% (n = 690); shares compounds with PMP22 txn; Potency, µM (series often up to 57.5 µM), inactives show top-dose activity change, negative = viability loss, hits mostly cytotoxic; further: potency means the concentration at half of the fitted maximal effect; on the % scale 0 is the no-effect control and ±100 the full control effect
# PMP22 txn cnf = PMP22 transcription modulation, confirmatory; shares compounds with PMP22 txn; S16 Schwann cells Pmp22-F2sN, dual luciferase, 24 h; Potency, µM (titrated, usually from 57.5 µM), for the others: top-dose activity change, negative = inhibition, hits mostly inhibitors; actives 22% (n = 690); active means clear falling dose curves in both reporters; inconclusive means both reporters move, but less clearly or upward; inactive means either reporter flat; the % is the FLuc reporter signal; further: potency means the concentration at half of the fitted maximal effect
# PMP22 HiBiT cnf = confirmation of modulators of rat PMP22 protein expression | 95 tested, under 10 active | shares compounds with PMP22 txn | Potency, µM (doses to about 27.9 µM), for inactives: top-dose activity change, negative = inhibition, usual class: inhibitors | S16 Schwann cells Pmp22-HiBiT, luminescence, 48 h
# Target sequence (P25094 whole entry, looked up): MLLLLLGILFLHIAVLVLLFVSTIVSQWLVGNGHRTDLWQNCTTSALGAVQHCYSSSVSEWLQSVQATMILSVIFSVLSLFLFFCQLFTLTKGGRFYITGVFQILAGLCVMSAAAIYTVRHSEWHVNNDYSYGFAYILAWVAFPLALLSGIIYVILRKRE
# The depositor's hits bear a star; ? = inconclusive; / = no result shown. Unless noted, the call rests on the fitted dose curve; in most records, active means well fitted curve in the direction sought with a large enough effect; inconclusive means small, poorly fitted or top-dose-only effect, or another doubt; inactive means no such curve, though single readings can be large; an effect the other way counts as inactive or inconclusive.
SMILES,mTORC1 inh,S16 F2sN tox,p53null 32C kill,p53null 39C tox,PMP22 txn,NLuc sat counter,NLuc Km ctr,FLuc ctr PMP22,S16 viab conf,PMP22 txn cnf,others
Cc1ccc(S(=O)(=O)Nc2cc3c(cc2N2CCOCC2)n(C)c(=O)n3C)c(C)c1,2%,?,1%,-16%,15µM*,-4%,-3%,5%,-9%,-45%,
O=C(NCCCN1CCN(c2ccc(F)cc2)CC1)c1cc2c(Cl)nc3ccccc3c2s1,-3%,16%,0%,-24%,14µM*,-13%,-11%,1%,-19%,?,PMP22 HiBiT cnf=11%
COc1ccc(Nc2cc(C)nc3c(C)c(C)ccc23)cc1,?,19%,7%,16%,14µM*,-1%,0%,0%,3%,-24%,
CCOc1ccc(CNS(=O)(=O)c2ccc3[nH]c4c(c3c2)CCCC4)cc1OC,-16%,-22%,7%,-12%,?,/,/,/,/,/,
CN(C)CCNC(=O)c1ccc(Cn2c(=O)c3cccn3c3cccnc32)cc1,?,-6%,8%,-9%,11µM*,-5%,?,6%,31%,-31%,
COc1ccc(OC)c(NC(=O)Cn2cnc3onc(-c4ccc(Cl)cc4)c3c2=O)c1,24%,-21%,16%,-4%,5.1µM*,-6%,3%,8%,-18%,?,
CCN1CCOC(=O)C1CC(=O)Nc1cccc(OC)c1 (stereo unspecified),21µM*,?,/,/,13µM*,-6%,-1%,6%,?,?,
COC(=O)c1cc2occc2n1Cc1cccc(C)c1,5%,1%,7%,-7%,?,-20%,?,3%,7%,20%,
COc1ccc(OC)c(NC(=O)CSc2nnc3ccc4ccccc4n23)c1,-4%,1%,-10%,-12%,?,/,/,/,/,/,
Cc1ccc(OCC(=O)Nc2ccc3nc(SCC(=O)N4CCc5ccccc54)sc3c2)cc1,0%,0%,-3%,-11%,2.4µM*,-3%,-2%,-8%,-11%,7.3µM*,PMP22 HiBiT cnf=?
CCN(C(=O)Cn1cnc2onc(-c3ccc(F)cc3)c2c1=O)c1ccc(OC)cc1,-3%,-18%,7%,-4%,-24%,/,/,/,/,/,
Cc1ccc(Nc2c3c(nc4ccccc24)CCC3)cc1F,-4%,-15%,10%,?,16µM*,-11%,?,5%,-27%,?,
CCCCSCCCNC(=O)CN1C(=O)c2cccnc2Oc2ccc(Cl)cc21,1%,4%,-7%,-1%,-14%,/,/,/,/,/,
COc1ccc(NC(=O)c2oc3ccccc3c2NC(=O)Cc2ccc(F)cc2)c(OC)c1,?,2%,-4%,6%,13µM*,-4%,-2%,3%,?,?,PMP22 HiBiT cnf=29%
CC(C)(C)NC(=O)c1cnn(-c2ccccc2)c1C1CCN(C(=O)OC(C)(C)C)CC1,-3%,-6%,-5%,-17%,-24%,/,/,/,/,/,
Cc1cc(S(=O)(=O)C(CNC(=O)COc2ccccc2)c2cccs2)ccc1F (stereo unspecified),0%,5%,-9%,-1%,-1%,/,/,/,/,/,
COc1ccc(C(=O)Nc2cc(C(F)(F)F)ccc2N2CCN(c3ccccc3)CC2)cc1OC,4%,7%,?,-4%,-15%,/,/,/,/,/,
COc1ccc(-c2cccc(NS(=O)(=O)c3cc(C)ccc3OC)c2)nn1,0%,?,4%,-12%,-23%,/,/,/,/,/,
CC1CCc2c(cc(-c3ccccc3)n2-c2ccc(C(=O)NC(C)C)cc2)C1 (stereo unspecified),-14%,13%,50%,-23%,13µM*,-13%,-4%,-15%,7%,?,
Cc1ccc(-n2nc3c(N4CCCC(C(=O)NCCc5ccccc5)C4)nnc(C)c3c2C)cc1 (stereo unspecified),-6%,?,9%,-4%,?,/,/,/,/,/,
CCN(Cc1ccccc1)C(=O)c1nn(-c2ccc(OC)cc2)c(=O)c2c1c1ccccc1n2C,1%,?,30%,4%,19µM*,-18%,-4%,3%,21%,-42%,
COCCn1c(SCc2ccccc2F)nc2c([nH]c3ccccc32)c1=O,-6%,1%,-5%,16%,11µM*,-6%,0%,6%,-21%,?,
O=C(C1CCN(c2ncnc3c2nc2n3CCCCC2)CC1)N1CCN(c2ccc(F)cc2)CC1,0%,?,5%,-23%,?,/,/,/,/,/,
Cc1ccccc1S(=O)(=O)Cc1ccc(C(=O)NCc2ccccc2Cl)o1,-16%,-3%,5%,-9%,?,-9%,-4%,?,4%,-2%,
CCS(=O)(=O)c1nc(S(=O)(=O)c2ccc(Cl)cc2)c(NCc2ccccc2Cl)s1,-16%,-26%,-2%,0%,4.8µM*,?,?,8%,4%,-21%,
CCCS(=O)(=O)c1ncc(Cl)c(C(=O)Nc2c(C(=O)Nc3ccccc3)oc3ccccc23)n1,2.1µM*,?,-29%,16µM*,7.1µM*,-13%,1.4µM*,6%,17µM*,8.2µM*,
O=C(NCCSc1c(-c2ccccc2)[nH]c2ccccc12)c1ccc(S(=O)(=O)N2CCOCC2)cc1,-17%,-27%,19%,-10%,9.5µM*,-14%,-16%,7%,-20%,-9%,
CCOc1ccccc1CNC(=O)CSc1nnc(C)c2c(C)n(-c3ccccc3)nc12,-12%,0%,6%,10%,-27%,/,/,/,/,/,
